{"source": "PubChem BioAssay AID504332", "about": "(National Center for Advancing Translational Sciences (NCATS), 2011)", "note": "Several values for one entry are separate records, joined by “and”; a condition that tells them apart may be missing. Equal values may be shown once. About 31,000 (8.9%) of roughly 350,000 compounds were called active. A call without a number means that no potency is given here. Inconclusive results (about 15%) are left out. Calls come from the whole dose curve; as a rule, active = well fitted inhibition curve with a large enough effect; inconclusive = small, poorly fitted or top-dose-only effect; inactive = no such curve, though single readings can be large or run the other way. For the sample, actives were picked, then their nearest neighbours and some compounds at random. Where a structure was tested more than once in an assay, its records may differ in their call. Potency is the fitted concentration of half-maximal effect.", "data": [{"biological_target": "Histone-lysine N-methyltransferase EHMT2 (Homo sapiens) (UniProt Q96KQ7)", "sequence (Q96KQ7 913-1193 limits assumed)": "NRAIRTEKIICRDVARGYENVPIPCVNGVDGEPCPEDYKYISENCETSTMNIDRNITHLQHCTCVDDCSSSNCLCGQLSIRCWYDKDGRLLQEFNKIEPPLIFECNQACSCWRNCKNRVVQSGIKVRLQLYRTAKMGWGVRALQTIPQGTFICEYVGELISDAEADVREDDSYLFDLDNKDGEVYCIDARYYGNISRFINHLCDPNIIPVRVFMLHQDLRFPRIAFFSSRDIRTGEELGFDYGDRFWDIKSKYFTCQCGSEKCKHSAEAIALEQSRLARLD", "test": "qHTS Assay for Inhibitors of Histone Lysine Methyltransferase G9a; note: nearly all actives have a fitted effect of over 75% in size", "conditions": "G9a H3K9 monomethylation, AlphaScreen, 2 h; series mostly up to 59 µM", "summary_of_the_method": "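AlphaScreen detection with an anti-monomethyl H3K9 antibody quantified product after a 2 h room-temperature reaction containing 500 nM biotinylated H3K9 peptide, 20 µM SAM and 20 nM enzyme, which had been preincubated 15 min with compound.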", "values": [{"smiles": "Cc1ccc(C(=O)C[n+]2cc(-c3ccccc3)n3c2CCCCC3)cc1", "Potency": "inactive and 50.1 µM (active)"}, {"smiles": "O=C(CSc1ncc(S(=O)(=O)c2ccc(Br)cc2)c(=O)[nH]1)Nc1ccc2c(c1)OCCO2", "Potency": "inactive"}, {"smiles": "COc1cccc(OC)c1OCCN1CCN(C(=O)c2ccco2)CC1", "activity, negative = inhibition": "12.4% [at 102 µM] (inactive)"}, {"smiles": "O=C(Cn1c[n+](CC(=O)c2ccc([N+](=O)[O-])cc2)cn1)c1ccc([N+](=O)[O-])cc1", "Potency": "inactive"}, {"smiles": "O=C(CN1CCN(c2ccc(O)cc2)CC1)NC1CCCc2ccccc21", "note": "(configuration not stated)", "Potency": "25.1 µM (active)"}, {"smiles": "Cc1ccc(NC(=O)COC(=O)CNC(=O)c2ccc(Cl)cc2Cl)cc1S(=O)(=O)N1CCOCC1", "Potency": "50.1 µM (active)"}, {"smiles": "COc1cccc(NCCC(=O)c2cccc([N+](=O)[O-])c2)c1", "Potency": "35.5 µM (active)"}, {"smiles": "CCCn1nc(C(=O)NNC(=O)CCOc2ccccc2OCC)c2ccccc2c1=O", "Potency": "inactive"}, {"smiles": "Cc1ccc(S(=O)(=O)N[C@@H](Cc2ccccc2)C(=O)N2CCC(C(=O)N[C@H](C(=O)O)C(C)O)CC2)cc1", "note": "(some centres not stated)", "Potency": "inactive"}, {"smiles": "COc1ccc(CNC(=O)c2cc3c(s2)-c2ccccc2OC3)cc1", "Potency": "inactive"}, {"smiles": "CCN(C(=O)CSc1ncnc2c1cnn2-c1ccccc1)C1CCS(=O)(=O)C1", "note": "(configuration not stated)", "activity, negative = inhibition": "7.57% [at 0.501 µM] (inactive)"}, {"smiles": "O=C(NCCc1ccccc1)c1ccc2c(c1)N(Cc1ccccc1)C(=O)c1ccccc1S2(=O)=O", "Potency": "inactive"}, {"smiles": "COc1ccc2c(c1)c(=O)c(S(=O)(=O)c1ccc(F)cc1)cn2CC(=O)Nc1ccc(C)cc1C", "Potency": "inactive"}, {"smiles": "CCCCNC(=O)Cn1nc(C)c(S(=O)(=O)N2CCOCC2)c1C", "activity, negative = inhibition": "8.75% [at 12.7 µM] (inactive)"}, {"smiles": "CC(C)C(c1nnnn1CCc1ccccc1)N1CCN(C(=O)c2ccco2)CC1", "note": "(configuration not stated)", "activity, negative = inhibition": "0.196% [at 102 µM] (inactive)"}, {"smiles": "CCn1cc(C(=O)NCc2ccc(C)cc2)c(=O)c2cc(S(=O)(=O)N3CCc4ccccc4C3)ccc21", "Potency": "inactive"}, {"smiles": "COc1ccc(NC(=O)c2cc([N+](=O)[O-])ccc2NC(=O)CNC2CCCCC2C)c(OC)c1", "note": "(configuration not stated)", "Potency": "inactive"}, {"smiles": "COC(=O)CNC(c1ccccc1Cl)c1cc(Br)ccc1NC(=O)CCN1CCOCC1", "note": "(configuration not stated)", "Potency": "39.8 µM (active)"}, {"smiles": "Cc1ccc(N2C(=O)C3CC3C2=O)cc1", "note": "(configuration not stated)", "Potency": "inactive"}, {"smiles": "CC1CN(C(=S)Nc2ccc(S(N)(=O)=O)cc2)CC(C)O1", "note": "(configuration not stated)", "Potency": "inactive"}, {"smiles": "O=C(c1cc(-c2ccc(Cl)cc2)on1)N1CCN(c2ccccc2)CC1", "Potency": "inactive"}, {"smiles": "COc1cc2ccccc2cc1C(=O)N(CCN(C)C)c1nc2c(F)cccc2s1", "Potency": "44.7 µM (active)"}, {"smiles": "CC(=O)N1CCN(C(=O)c2cc(-c3ccc(C)o3)nc3ccccc23)CC1", "activity, negative = inhibition": "-3.86% [at 0.501 µM] (inactive)"}, {"smiles": "CCc1ccc(NC(=O)Cn2nnc(C(=O)NCc3ccc4c(c3)OCO4)c2N)cc1", "Potency": "inactive"}, {"smiles": "Cc1cc(NS(=O)(=O)c2ccc(NC(=O)c3ccccc3C)cc2)nc(C)n1", "Potency": "inactive"}, {"smiles": "CC(=O)Nc1ccc(S(=O)(=O)Nc2nccc(/C=C/c3ccccc3F)n2)cc1", "Potency": "inactive"}, {"smiles": "CC(=O)Nc1ccc(NC(=O)CSc2nnnn2-c2ccccc2F)cc1", "Potency": "inactive"}, {"smiles": "NC(=O)C1CCN(C2OC(=O)c3ccccc32)CC1", "note": "(configuration not stated)", "Potency": "inactive"}, {"smiles": "CCC(=O)N1CCc2cc(S(=O)(=O)NCCC(=O)Nc3cccc(C)c3C)ccc21", "Potency": "inactive"}, {"smiles": "CNC(=S)Nc1ccc([N+](=O)[O-])cc1", "Potency": "56.2 µM (active)"}, {"smiles": "COc1ccc2c(c1)C(C)=CC(C)(C)N2C(=O)CNCc1ccc2c(c1)OCO2", "Potency": "28.2 µM (active)"}, {"smiles": "CCc1ccc(NC(=O)c2nn(-c3ccc(C)cc3)c(=O)n(C)c2=O)cc1", "Potency": "inactive"}, {"smiles": "COc1ccc(C(=O)CC(=O)c2ccc(C)cc2)c(O)c1", "Potency": "inactive"}, {"smiles": "COc1ccc(NC(=O)CCNS(=O)(=O)c2ccc3c(c2)CCCC(=O)N3)cc1Cl", "Potency": "inactive"}, {"smiles": "COc1ccc(Cl)cc1CSc1ncn[nH]1", "Potency": "inactive"}, {"smiles": "CN(C)C(=O)N=NC(=O)N(C)C", "Potency": "2.24 µM (active)"}, {"smiles": "COc1ccc(OCCCn2c(C3CC(=O)N(c4ccc(F)cc4)C3)nc3ccccc32)cc1", "note": "(configuration not stated)", "Potency": "inactive"}, {"smiles": "C=CCn1c2ccccc2c2nnc(SC(CC)C(=O)Nc3nc(C)c(C(=O)OCC)s3)nc21", "note": "(configuration not stated)", "Potency": "inactive"}, {"smiles": "COc1ccc(S(=O)(=O)N2CCCCC2)cc1NC(=O)c1cc([N+](=O)[O-])ccc1N1CCOCC1", "Potency": "inactive"}, {"smiles": "CCCCC12CN3CC(C)(CN(C1)C3c1ccc(O)c(OC)c1)C2=O", "note": "(configuration not stated)", "Potency": "inactive"}, {"smiles": "O=C(NCCc1cccc(F)c1)C1CCCN(c2nc3ccccc3s2)C1", "note": "(configuration not stated)", "Potency": "inactive"}, {"smiles": "COCCCNCCOCCOc1ccc(Cl)cc1Br", "Potency": "10 µM (active)"}, {"smiles": "COC(=O)c1ccccc1OCC(=O)N1CCN(c2ccc(Cl)cc2)CC1", "activity, negative = inhibition": "3.66% [at 12.7 µM] (inactive)"}, {"smiles": "O=C(CCN1C(=O)/C(=C/c2cccs2)SC1=S)NNC(=O)c1cccc(O)c1", "Potency": "inactive"}, {"smiles": "COc1ccc(COCC(O)CN2CCC(C(N)=O)CC2)cc1", "note": "(configuration not stated)", "Potency": "inactive"}, {"smiles": "Cc1c(CNC2CCCCC2)c(C(=O)O)c(C)n1Cc1cccc(Cl)c1", "Potency": "inactive"}, {"smiles": "Cc1ccc(N(Cc2cc(=O)[nH]c3ccccc23)C(=O)CCl)cc1", "Potency": "11.2 µM (active)"}, {"smiles": "CC(=O)Nc1ccc(NC(=O)CSc2nnnn2C2CCCCC2)cc1", "Potency": "inactive"}, {"smiles": "Cc1ccc(CN(CC(=O)NCC2CCCO2)S(=O)(=O)c2ccc(C)cc2)cc1", "note": "(configuration not stated)", "Potency": "inactive"}, {"smiles": "COc1cc2c(cc1OC)C(c1cccc([N+](=O)[O-])c1)=NCC2", "Potency": "inactive"}, {"smiles": "CCc1ccc2oc(-c3ccc(NC(=O)c4cc5ccccc5o4)cc3)nc2c1", "Potency": "inactive"}, {"smiles": "Cc1cccc(NC(=O)c2ccc(F)c(S(=O)(=O)N(C)C3CCCCC3)c2)c1", "Potency": "inactive"}, {"smiles": "O=C(Nc1ccc(N2CCCCC2)cc1)c1cc(S(=O)(=O)N2CCOCC2)ccc1F", "Potency": "17.8 µM (active)"}, {"smiles": "Cc1ccc(Cn2c(=O)n(-c3ccc(C)cc3)c(=O)c3c2c2cc(C)ccc2n3C)cc1", "Potency": "inactive"}, {"smiles": "S=C(NCCCc1cnc[nH]1)NCCCN(Cc1ccc(Cl)c(Cl)c1)c1ccc(Br)cn1", "Potency": "25.1 µM (active)"}, {"smiles": "CC(=O)Nc1nc(C)c(-c2csc(Nc3ccc(S(N)(=O)=O)cc3)n2)s1", "Potency": "inactive"}, {"smiles": "O=C(CCc1nc(CN2CCN(S(=O)(=O)c3ccc(F)cc3)CC2)no1)N1CCCCC1", "Potency": "inactive"}, {"smiles": "CCCCc1nn2c(=O)cc(COC(=O)c3ccccc3NC(=O)C(C)(C)C)nc2s1", "Potency": "inactive"}, {"smiles": "CC(C#N)(NC(=O)CN1CCN(S(=O)(=O)c2cc(C(F)(F)F)ccc2Cl)CC1)C1CC1", "note": "(configuration not stated)", "activity, negative = inhibition": "-20.4% [at 102 µM] (inactive)"}, {"smiles": "CSc1ccc(CCNC(=O)c2ccc3c(c2)nc2n3CCOC2)cc1", "Potency": "inactive"}, {"smiles": "O=C(CSc1cccc[n+]1[O-])NCCCc1ccccc1", "activity, negative = inhibition": "4.67% [at 102 µM] (inactive)"}, {"smiles": "CCc1cccc(C)c1NC(=O)COC(=O)CC1CCCC1", "Potency": "inactive"}]}]}
